Data from PubChem BioAssay (NCI).
The panel holds about 83,000 compounds, 20% with a hit somewhere; the sample as a whole holds those more often.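 96-well plates, one dose, 48 hours. Percent growth reported; active if below 10.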 A number with no mark means an inactive call. Active and inactive are the calls of the source.

Assays:
Assay in all cases: NCI-60 one-dose screen, 48 h (100 = growth as untreated, 0 = no growth, -100 = all killed)
Settings in all cases: 10 µM
DU-145 prostate = system: DU-145 prostate
K-562 leukemia = system: K-562 leukemia
MALME-3M melanoma = system: MALME-3M melanoma
MDA-MB-231 breast = system: MDA-MB-231 breast
RXF 393 renal = system: RXF 393 renal
SF-268 CNS = system: SF-268 CNS
SF-295 CNS = system: SF-295 CNS
SF-539 CNS = system: SF-539 CNS
UACC-257 melanoma = system: UACC-257 melanoma
M14 melanoma = system: M14 melanoma
HCT-15 colon = system: HCT-15 colon
HT29 colon = system: HT29 colon
SNB-75 CNS = system: SNB-75 CNS
SNB-19 CNS = system: SNB-19 CNS
U251 CNS = system: U251 CNS
PC-3 prostate = system: PC-3 prostate
SK-MEL-5 melanoma = system: SK-MEL-5 melanoma
UACC-62 melanoma = system: UACC-62 melanoma
LOX IMVI melanoma = system: LOX IMVI melanoma
SK-MEL-28 melanoma = system: SK-MEL-28 melanoma

Structure (SMILES) | growth (DU-145 prostate) [%] | growth (K-562 leukemia) | growth (MALME-3M melanoma) | growth (MDA-MB-231 breast) | growth (RXF 393 renal) | growth (SF-268 CNS) | growth (SF-295 CNS) | growth (SF-539 CNS) | growth (UACC-257 melanoma) | growth (M14 melanoma) | growth (HCT-15 colon) | growth (HT29 colon) | growth (SNB-75 CNS) | growth (SNB-19 CNS) | growth (U251 CNS) | growth (PC-3 prostate) | growth (SK-MEL-5 melanoma) | growth (UACC-62 melanoma) | growth (LOX IMVI melanoma) | growth (SK-MEL-28 melanoma)
O=C1/C(=C/c2ccc([N+](=O)[O-])s2)Oc2cc(Cl)ccc21 | 32.2 | -8.29% (active) | -49.5% (active) | -71.7% (active) | -49.6% (active) | -59.4% (active) | 52.1% | -10.9% (active) | 31.7% | 2.51% (active) | 0.579% (active) | -4.42% (active) | 58.8% | 2.32% (active) | -58% (active) | -73% (active) | 17.6% | -37.7% (active) | -78.4% (active) | -29.2% (active)
CN(C)CCOc1ccccc1NC1=C(Cl)C(=O)C(Nc2ccccc2OCCN(C)C)=C(Cl)C1=O | 84.7 | -12.6% (active) | 64.7% | 53.1% | 68.5% | 86% | 103% | 101% | 85.2% | 92.9% | 79.7% | 15% | 107% | 93.9% | 68.6% | 84.3% | 93.6% | 95.6% | -65.7% (active) | 109%
CN(C)CCN(Cc1ccccc1)c1ccc2ccccc2n1 | 107 | 93.4% | 96.5% | 87.2% | 105% | 103% | 88.5% | 106% | 98% | 91.3% | 98% | 89.7% | 82% | 95.6% | 94.2% | 81.4% | 91.7% | 92.9% | 88.8% | 101%
CC(C)(C)OC(=O)N1CCc2c(sc3ncnc(N/N=C/c4cccc(Br)c4)c23)C1 | 62.4 | 19.3% | 66.9% | 49.9% | 63.5% | 63.9% | 64.7% | 53.3% | 80.8% | 43% | 18.8% | 47.7% | 67.6% | 64.7% | 51% | 44.4% | 44.1% | 43% | 33.1% | 75.2%
O=C1/C=C/[C@@H](O)[C@@H]2C[C@@H](O)C[C@H]2/C=C/CCC[C@H](CCc2ccc(C(F)(F)F)cc2)O1 | 19.5 | 11.7% | -13.9% (active) | -84% (active) | -31.6% (active) | 4.75% (active) | 11.4% | 25.2% | 10.5% | 7.65% (active) | -3.05% (active) | -36.7% (active) | -13.5% (active) | 17.6% | 12.1% | 8.76% (active) | -87.2% (active) | 6.89% (active) | -71.8% (active) | 2.07% (active)
CCOC(=O)c1cc(C(=O)c2cc(OC)c(OC)c(OC)c2)n2ncc3ccccc3c12 | 83.6 | 23% | 70.5% | 98.7% | 88.3% | 84% | 72.5% | 86.7% | 57.1% | 50.2% | 58.5% | 29.6% | 79.5% | 88.2% | 81% | 54.6% | 34.5% | 70.2% | 66.3% | 90.9%
NS(=O)(=O)Oc1ccc(-c2ccc3sccc3c2)cc1 | 104 | 96.9% | 106% | 90% | 100% | 102% | 97.2% | 98.9% | 104% | 100% | 103% | 107% | 97.3% | 101% | 88.8% | 96.5% | 95.9% | 61.6% | 95.2% | 97.6%
CN(C)CCOc1cccc(-c2nc3sccn3c2-c2ccnc(S(C)(=O)=O)n2)c1 | 93 | 101% | 101% | 80.2% | 104% | 101% | 100% | 86.6% | 106% | 105% | 92.3% | 96.8% | 87.7% | 87.5% | 90% | 80.8% | 98.3% | 91.4% | 92.1% | 100%
O=S(=O)(Oc1ccc(-c2ccc3sccc3c2)cc1)c1ccc(F)cc1 | 104 | 78.7% | 106% | 108% | 110% | 108% | 96.4% | 110% | 106% | 113% | 88.9% | 96% | 120% | 103% | 101% | 91% | 97.6% | 80.2% | 96.9% | 103%
COc1ccc(Nc2cnc3cc(NS(=O)(=O)c4ccc(C)cc4)ccc3n2)cc1 | 102 | 24.2% | 74.1% | 67.6% | 100% | 88.1% | 75% | 80.9% | 73.3% | 75.8% | 59.8% | 45.1% | 61.7% | 83% | 77.9% | 101% | 77.4% | 65.3% | 87% | 81.1%
O=C(CCCSc1nc(-c2ccc(Cl)cc2)cc(-c2ccc(Cl)cc2)n1)NO | 15.1 | 5.07% (active) | 2.37% (active) | 14.6% | -15.3% (active) | 11.6% | -4.84% (active) | -23% (active) | 13.2% | -15.5% (active) | 17.6% | 23.2% | 13.7% | 17.7% | 17.2% | 21% | -31.7% (active) | -10.7% (active) | -2.15% (active) | 25%
O=C(CCCSc1nc(-c2ccccc2)cc(-c2ccc(Cl)cc2)n1)NO | 14.2 | 8.59% (active) | 4.49% (active) | 17.7% | -19.2% (active) | 14.3% | 4.46% (active) | -27.2% (active) | 8.34% (active) | 5.54% (active) | 18.5% | 20.3% | 5.53% (active) | 20.1% | 16.8% | 20.6% | -27.7% (active) | -15.3% (active) | -3.49% (active) | 30.9%
O=C(CC(CC(=O)c1ccccc1)c1ccccc1O)c1ccccc1 | 103 | 89.4% | 91.8% | 90.4% | 107% | 89.8% | 99.9% | 99.1% | 98.4% | 92.8% | 96.5% | 90.3% | 89.1% | 91.2% | 92% | 81% | 88.6% | 81.5% | 93.5% | 101%
CC(=O)Nc1ccc2c(c1)C(=O)c1cccc(C(=O)O)c1-2 | 116 | 115% | 148% | 112% | 109% | 104% | 100% | 106% | 105% | 107% | 107% | 115% | 91% | 101% | 108% | 99.5% | 95.5% | 109% | 109% | 97.9%
Cc1ccc2nc(Cl)c(-c3nc4ccccc4o3)cc2c1 | 103 | 80.7% | 86.9% | 91.4% | 102% | 87.9% | 105% | 99.2% | 108% | 106% | 79.4% | 102% | 90.2% | 93.2% | 102% | 79.8% | 88.7% | 94.9% | 82.8% | 104%
COc1cccc(C2C(C#N)=C(N)Oc3cc(N)ccc32)c1 (stereo not given) | 10.6 | 11.9% | 51.9% | 48.8% | -7.34% (active) | 47.1% | 5.3% (active) | 4.8% (active) | 47.2% | 10.9% | 40.3% | 2.39% (active) | 3.44% (active) | 44.6% | 4.8% (active) | 25.4% | 21.5% | 41.7% | 43.6% | 46.9%
